# Molecular target: Solute carrier family 2, facilitated glucose transporter member 1 (Homo sapiens) (UniProt P11166)
# Experiment: ST_JUDE_LEISH: Cytotoxicity at 2uM final concentration against transgenic Leishmania Mexicana promastigotes LmGLUT1 that are glucose transport deficient and complemented with the human glucose transporter GLUT1. Activity is measured by DNA content using SYBR green in vitro
# Type: functional
# Chain of Solute carrier family 2, facilitated glucose transporter member 1 (Homo sapiens) (P11166 whole entry): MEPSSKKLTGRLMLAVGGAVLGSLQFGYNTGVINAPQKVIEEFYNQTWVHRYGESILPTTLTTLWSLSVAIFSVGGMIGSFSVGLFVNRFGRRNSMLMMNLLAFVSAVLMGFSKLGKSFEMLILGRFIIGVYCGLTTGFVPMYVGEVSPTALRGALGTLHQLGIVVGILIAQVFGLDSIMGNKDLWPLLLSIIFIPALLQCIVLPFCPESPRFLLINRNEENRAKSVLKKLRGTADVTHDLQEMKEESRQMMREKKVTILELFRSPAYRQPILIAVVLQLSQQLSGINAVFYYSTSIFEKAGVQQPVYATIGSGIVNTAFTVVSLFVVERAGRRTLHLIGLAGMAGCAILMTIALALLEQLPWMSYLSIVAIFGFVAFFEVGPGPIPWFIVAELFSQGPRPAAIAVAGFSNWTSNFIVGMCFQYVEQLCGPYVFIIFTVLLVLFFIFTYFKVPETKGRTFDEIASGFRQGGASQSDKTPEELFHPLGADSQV
row,Compound,inhibition [%]
1,CCCCCCCCn1ccc(=N)cc1,4.46
2,CCCOc1ccc2ccccc2c1CNCCCCCCNCc1c(OCCC)ccc2ccccc12,2.66
3,CCOCCCNc1nc2cc(OC)c(OC)cc2c2nc(-c3ccccc3)nn12,1.59
4,Cc1cccc2nc(-c3ccc(-c4ccc(CN5CCN(c6ccc(C#N)cn6)CC5)cc4)s3)[nH]c12,5.16
5,CCCN(CCC)CCCCC(C)Nc1c2ccc(Cl)cc2nc2ccc(OC)cc12 (configuration not stated),8.02
6,Cc1[nH]c(C)c(-c2ccc(-c3ccc(Cl)cc3)nc2)c(=O)c1Cl,0.56
7,Cc1nc(-c2cccc(Nc3nccc(NCC(O)c4ccccc4)n3)c2)cs1 (configuration not stated),1.43
8,COc1ccc2nccc([C@@H](O)CN3CCC(NC(=O)c4ccc(Cl)c([N+](=O)[O-])c4)CC3)c2c1,13.3
9,O=C(NCC(c1ccc(C(F)(F)F)cc1)N1CCCC1)c1cc(-c2ccncc2)c(-c2cccc(O)c2)o1 (configuration not stated),0.81
10,N=C(N)NN=CC(=O)Nc1ccc(C(F)(F)F)cc1,-0.81
11,N=C1N=C(N)NC2(CCCCC2)N1OCCCOc1cccc2ccccc12,54.1
12,Cc1sc2cc(Cl)cc(Cl)c2c1S(=O)(=O)Nc1ccc2nccc(N3CCNCC3)c2c1,-1.42
13,N#Cc1ccc(N2CCN(Cc3ccc(-c4ccc(-c5nc6cc(C(F)(F)F)ccc6[nH]5)cc4)cc3)CC2)nc1,2.63
14,Cc1[nH]c2ccc(-c3ccc(N(C)C)cc3)cc2c(=O)c1Cl,2.49
15,N=C(N)Nc1ccc(OCCCCCOc2ccc(NC(=N)N)c(Cl)c2)cc1Cl,-0.79
16,O=C(NCCCN1CCC(N2CCCCC2)CC1)C1=Cc2cc(Br)ccc2OC1,1.4
17,COc1ccc2nc(-c3ccccc3)cc(N/N=C/c3ccc([N+](=O)[O-])o3)c2c1,15.9
18,CC1CCN(Cc2c(O)ccc3c(O)c(-c4nc5ccccc5s4)c(=N)oc23)CC1,0.12
19,CN1CCN(CCCN(Cc2cccc(-c3ccc(CNCc4ccc5c(c4)OCO5)cc3)c2)C(=O)CCC2CCCC2)CC1,51.2
20,CN1CCN(Cc2ccc(-c3ccc4c(Nc5ccc(Oc6ccccc6)cc5)ccnc4c3)o2)CC1,-0.9
21,CS(=O)(=O)c1cccc(-c2cnc(N)c3cc(-c4ccc(F)cc4)ccc23)c1,2.85
22,COc1ccc(OC)c(CC2c3ccc(Br)c(O)c3CCN2C)c1 (configuration not stated),1.36
23,COC(=O)c1ccc2nc(-c3ccc(C(=O)NC4CCN(Cc5ccccc5)CC4)s3)[nH]c2c1,6.63

# Molecular target: Hexose transporter 1 (Plasmodium falciparum) (UniProt O97467)
# Experiment: ST_JUDE_LEISH: Cytotoxicity at 2uM final concentration against transgenic Leishmania Mexicana promastigotes LmPfHT that are glucose transport deficient and complemented with the Plasmodium falciparum hexose transporter. Activity is measured by DNA content using SYBR green in vitro
# Type: functional
row,Compound,inhibition [%]
1,O=C(CCNc1ccnc(NCC2CCCCC2)n1)Nc1ccccc1,5.25
2,CN1CC[C@@H](Oc2cc(C(=O)NCc3ccc(Cl)c(Cl)c3)ccc2C(F)(F)F)C1,-1.04
3,CC(C)n1ncc2c(C(=O)N3CCCCCC3)cc(-c3ccccc3)nc21,-0.92
4,CN1CCN(c2cc(NC(=O)Nc3ccc(-c4ccncc4)c(Cl)c3)ccc2Br)CC1,8.89
5,c1ccc(-c2nc(Nc3nc4ccccc4[nH]3)[nH]c2-c2ccccc2)cc1,6.74
6,O=C(Nc1cccc(-c2ccc(-c3nc4ccccc4[nH]3)cc2)c1)c1cnn2cccnc12,-0.45
7,Cc1noc(C)c1-c1cccc(CNCc2cccc(-c3ccc(-c4nc5ccccc5[nH]4)s3)c2)c1,3.74
8,COc1ccc(-c2cccc(NC(=O)c3ccc(Cl)cc3)c2)cc1CN1CCNCC1,0.49
9,N=C(N)Nc1nc(-c2ccc(NCc3ccc(CNc4cccc(-c5csc(NC(=N)N)n5)c4)cc3)cc2)cs1,1.69
10,CC(=O)Nc1nc(C(=O)Nc2ccc(-c3cccc(-c4nc5cc(F)ccc5[nH]4)c3)cc2)cs1,2.89
11,CS(=O)(=O)NCCCNCc1cccc(-c2csc(-c3nc4ccccc4[nH]3)c2)c1,-0.51
12,CC(=O)c1sc(NC(=O)Nc2ccc(C)cc2C)nc1C,8.74
13,O=C(/C=C/c1ccc(Cl)c(Cl)c1)NCCCCCN1CCC(NC(=O)Nc2ccc([N+](=O)[O-])cc2)CC1,1.11
14,Nc1nc(N)c(-c2ccccc2)c(=O)[nH]1,3.54
15,COc1ccc(CNc2ccnc(-n3cnc4cc(C)c(C)cc43)n2)cc1Cl,3.69
16,COc1ccccc1NC(=O)Nc1ccc(-c2ccc(-c3nc4cccc(C)c4[nH]3)s2)cc1,1.17
17,CCCCCCCCn1ccc(=N)cc1,3.06
18,CCCOc1ccc2ccccc2c1CNCCCCCCNCc1c(OCCC)ccc2ccccc12,1.04
19,CCOCCCNc1nc2cc(OC)c(OC)cc2c2nc(-c3ccccc3)nn12,2.14
20,Cc1cccc2nc(-c3ccc(-c4ccc(CN5CCN(c6ccc(C#N)cn6)CC5)cc4)s3)[nH]c12,6.3

row,Compound,inhibition [%]
1,CCCN(CCC)CCCCC(C)Nc1c2ccc(Cl)cc2nc2ccc(OC)cc12 (configuration not stated),8.65
2,Cc1[nH]c(C)c(-c2ccc(-c3ccc(Cl)cc3)nc2)c(=O)c1Cl,1.71
3,Cc1nc(-c2cccc(Nc3nccc(NCC(O)c4ccccc4)n3)c2)cs1 (configuration not stated),0.76
4,COc1ccc2nccc([C@@H](O)CN3CCC(NC(=O)c4ccc(Cl)c([N+](=O)[O-])c4)CC3)c2c1,8.44
5,O=C(NCC(c1ccc(C(F)(F)F)cc1)N1CCCC1)c1cc(-c2ccncc2)c(-c2cccc(O)c2)o1 (configuration not stated),-0.82
6,N=C(N)NN=CC(=O)Nc1ccc(C(F)(F)F)cc1,-0.97
7,N=C1N=C(N)NC2(CCCCC2)N1OCCCOc1cccc2ccccc12,60
8,Cc1sc2cc(Cl)cc(Cl)c2c1S(=O)(=O)Nc1ccc2nccc(N3CCNCC3)c2c1,-0.22
9,N#Cc1ccc(N2CCN(Cc3ccc(-c4ccc(-c5nc6cc(C(F)(F)F)ccc6[nH]5)cc4)cc3)CC2)nc1,4.69
10,Cc1[nH]c2ccc(-c3ccc(N(C)C)cc3)cc2c(=O)c1Cl,3.7
11,N=C(N)Nc1ccc(OCCCCCOc2ccc(NC(=N)N)c(Cl)c2)cc1Cl,-1.31
12,O=C(NCCCN1CCC(N2CCCCC2)CC1)C1=Cc2cc(Br)ccc2OC1,2.63
13,COc1ccc2nc(-c3ccccc3)cc(N/N=C/c3ccc([N+](=O)[O-])o3)c2c1,10.5
14,CC1CCN(Cc2c(O)ccc3c(O)c(-c4nc5ccccc5s4)c(=N)oc23)CC1,0.79
15,CN1CCN(CCCN(Cc2cccc(-c3ccc(CNCc4ccc5c(c4)OCO5)cc3)c2)C(=O)CCC2CCCC2)CC1,45.7
16,CN1CCN(Cc2ccc(-c3ccc4c(Nc5ccc(Oc6ccccc6)cc5)ccnc4c3)o2)CC1,-0.3
17,CS(=O)(=O)c1cccc(-c2cnc(N)c3cc(-c4ccc(F)cc4)ccc23)c1,1.64
18,COc1ccc(OC)c(CC2c3ccc(Br)c(O)c3CCN2C)c1 (configuration not stated),1.41
19,COC(=O)c1ccc2nc(-c3ccc(C(=O)NC4CCN(Cc5ccccc5)CC4)s3)[nH]c2c1,10.5

# From ChEMBL document CHEMBL3433997, “St. Jude Leishmania screening dataset” (2016)
